Source: PubChem BioAssay (NCI)
About 83,000 compounds went through this panel and 20% of them were active in at least one assay; those are over-represented in the sample as a whole.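 Activity criterion: percent growth below 10, measured after cells in 96-well plates were exposed to a single compound concentration for 48 hours.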 Values without a mark were called inactive. The source made the active and inactive calls.

Assays:
Assay in all cases: NCI-60 one-dose screen, 48 h (100 = growth as untreated, 0 = no growth, -100 = all killed)
Details in all cases: 10 µM unless noted
[1] = tested on: SR leukemia
[2] = tested on: RPMI-8226 leukemia
[3] = tested on: OVCAR-8 ovarian
[4] = tested on: OVCAR-5 ovarian
[5] = tested on: OVCAR-4 ovarian
[6] = tested on: SK-OV-3 ovarian
[7] = tested on: IGROV1 ovarian
[8] = tested on: OVCAR-3 ovarian
[9] = tested on: HS 578T breast
[10] = tested on: NCI/ADR-RES ovarian
[11] = tested on: T-47D breast
[12] = tested on: BT-549 breast
[13] = tested on: MDA-MB-435 melanoma
[14] = tested on: SW-620 colon
[15] = tested on: MCF7 breast
[16] = tested on: HCT-116 colon
[17] = tested on: HCC-2998 colon
[18] = tested on: KM12 colon

In the case of COc1cc(C(=O)CCCl)ccc1O, the growth [1] is reported as 96.9%, the growth [2] is reported as 92% and the growth [3] is reported as 102%. The growth [4] was 92.7%, the growth [5] was 98.8% and the growth [6] was 111%. For the same molecule, the growth [7] was 104%, the growth [8] was 102% and the growth [9] was 101%. It also gave a growth [10] of 94.6%, a growth [11] of 94.7% and a growth [12] of 112%. It also gave a growth [13] of 103%, a growth [14] of 103% and a growth [15] of 80.2%. The growth [16] was 100%, the growth [17] was 103% and the growth [18] was 97.1%.

O=C(OCCCCOC(=O)n1cnc2ccccc21)n1cnc2ccccc21 was tested, and the growth [1] was 84.6%, the growth [2] was 102% and the growth [3] was 99.7%. The growth [4] was 103%, the growth [5] was 105% and the growth [6] was 98.9%. It also gave a growth [7] of 102%, a growth [8] of 108% and a growth [9] of 90.2%. The growth [10] was 105%, the growth [11] was 92.2% and the growth [12] was 104%. The growth [13] was 103%, the growth [14] was 106% and the growth [15] was 96.7%. For the same molecule, the growth [16] was 102%, the growth [17] was 111% and the growth [18] was 104%.

CCN(CC)CCCNc1nc(C)cc(Nc2ccc3nc(C)cc(N)c3c2)n1 gave a growth [1] of 110%, a growth [2] of 102% and a growth [3] of 106%. For the same molecule, the growth [4] was 102%, the growth [5] was 116% and the growth [6] was 89.9%. For the same molecule, the growth [7] was 97.8%, the growth [8] was 106% and the growth [9] was 109%. It also gave a growth [10] of 101%, a growth [11] of 92.2% and a growth [12] of 84.9%. The growth [13] was 103%, the growth [14] was 117% and the growth [15] was 92.8%. It also gave a growth [16] of 93%, a growth [17] of 97.6% and a growth [18] of 101%.

For CC1(C)OC2COC3(C(=O)O)OC(C)(C)OC3C2O1 (stereo unspecified), the growth [1] was 121%, the growth [2] was 109% and the growth [3] was 108%. For the same molecule, the growth [4] was 90.1%, the growth [5] was 116% and the growth [6] was 103%. The growth [7] was 109%, the growth [8] was 108% and the growth [9] was 101%. For the same molecule, the growth [10] was 101%, the growth [11] was 90.2% and the growth [12] was 106%. For the same molecule, the growth [13] was 93.8%, the growth [14] was 98.2% and the growth [15] was 99.7%. The growth [16] was 114%, the growth [17] was 97.6% and the growth [18] was 98.4%.

With Cc1cc(Nc2nc(C(=O)Nc3ccccc3)nc3ccccc23)n[nH]1 the growth [1] was 33%, the growth [2] was 59.6% and the growth [3] was 75.6%. For the same molecule, the growth [4] was 82.2%, the growth [5] was 44.6% and the growth [6] was 39.3%. It also gave a growth [7] of 39.6%, a growth [8] of 78.1% and a growth [9] of 73.2%. It also gave a growth [10] of 44.2%, a growth [11] of 47% and a growth [12] of 50.6%. It also gave a growth [13] of 64.9%, a growth [14] of 77.5% and a growth [15] of 72.1%. It also gave a growth [16] of 45.6%, a growth [17] of 84.3% and a growth [18] of 28%.

O=P([O-])(O)OP(=O)([O-])O.[NH-][C@H]1CCCC[C@@H]1[NH-].[OH-].[OH-].[Pt+4] gave a growth [1] of 91.3%, a growth [2] of 97.8% and a growth [3] of 101%. For the same molecule, the growth [4] was 95.2%, the growth [5] was 109% and the growth [6] was 106%. The growth [7] was 108%, the growth [8] was 111% and the growth [9] was 109%. For the same molecule, the growth [10] was 103%, the growth [11] was 114% and the growth [12] was 117%. It also gave a growth [13] of 99.3%, a growth [14] of 105% and a growth [15] of 96.7%. For the same molecule, the growth [16] was 101%, the growth [17] was 98.8% and the growth [18] was 104%.

For O=C(Nc1cccc(Cl)c1)c1cc([N+](=O)[O-])ccc1O, the growth [1] was 57%, the growth [2] was 25.4% and the growth [3] was 69.3%. For the same molecule, the growth [4] was 68.8%, the growth [5] was 46.1% and the growth [6] was 59.8%. For the same molecule, the growth [7] was 62.5%, the growth [8] was 42% and the growth [9] was 41.9%. The growth [10] was 56%, the growth [11] was 41.9% and the growth [12] was 66.5%. For the same molecule, the growth [13] was 60.4%, the growth [14] was 58.7% and the growth [15] was 42.9%. It also gave a growth [16] of 45.9%, a growth [17] of 29.2% and a growth [18] of 43.1%.

For COc1cc(-c2n[nH]nc2-c2ccc3c(c2)OCCO3)cc(OC)c1OC, the growth [1] was 9.29% (active), the growth [2] was 0.653% (active) and the growth [3] was 9.51% (active). For the same molecule, the growth [4] was 11.7%, the growth [5] was 34.8% and the growth [6] was 3.32% (active). For the same molecule, the growth [7] was 21.9%, the growth [8] was -33.9% (active) and the growth [9] was 12.7%. For the same molecule, the growth [10] was 2.71% (active), the growth [11] was 40.5% and the growth [12] was 12%. The growth [13] was -11.4% (active), the growth [14] was 19.4% and the growth [15] was 9.04% (active). For the same molecule, the growth [16] was 8.07% (active), the growth [17] was 10.1% and the growth [18] was 9.43% (active).

In the case of COc1ccc(-c2nc3sccn3c2-c2ccnc(NCCCNS(=O)(=O)c3ccc4ccccc4c3)n2)cc1, the growth [1] is reported as 57%, the growth [2] is reported as 54.9% and the growth [3] is reported as 57.3%. The growth [4] was 132%, the growth [5] was 68.1% and the growth [6] was 95.1%. For the same molecule, the growth [7] was 75.3%, the growth [8] was 82.7% and the growth [9] was 92.1%. It also gave a growth [10] of 53.5%, a growth [11] of 32.6% and a growth [12] of 65.3%. The growth [13] was 50%, the growth [14] was 105% and the growth [15] was 52.2%. It also gave a growth [16] of 60.2%, a growth [17] of 84.1% and a growth [18] of 50.1%.

Molecule Cc1ccc2nc(-c3c(CCCO)noc3N)[nH]c(=O)c2c1 has a growth [1] of 71.8%, a growth [2] of 90.4% and a growth [3] of 106%. The growth [4] was 120%, the growth [5] was 97.4% and the growth [6] was 106%. For the same molecule, the growth [7] was 4.96% (active), the growth [8] was 104% and the growth [9] was 104%. It also gave a growth [10] of 123%, a growth [11] of 107% and a growth [12] of 102%. The growth [13] was 110%, the growth [14] was 103% and the growth [15] was 88.7%. It also gave a growth [16] of 102%, a growth [17] of 128% and a growth [18] of 102%.

Work on O=C1NC(Cc2c[nH]c3ccccc23)C(=O)N1Cc1ccc(Cl)cc1 (stereo unspecified) yielded a growth [1] of 90.1%, a growth [2] of 73.1% and a growth [3] of 97.9%. For the same molecule, the growth [4] was 108%, the growth [5] was 96.9% and the growth [6] was 101%. For the same molecule, the growth [7] was 85.2%, the growth [8] was 106% and the growth [9] was 108%. It also gave a growth [10] of 106%, a growth [11] of 94.3% and a growth [12] of 96.3%. It also gave a growth [13] of 92.2%, a growth [14] of 98.4% and a growth [15] of 98%. For the same molecule, the growth [16] was 93.4%, the growth [17] was 131% and the growth [18] was 99.3%.

In the case of O=C(CNC1CCCCC1)Nc1ccc(-c2nc3ccccc3s2)cc1, the growth [1] is reported as 9.67% (active), the growth [2] is reported as 77.6% and the growth [3] is reported as 99.3%. For the same molecule, the growth [4] was 94.7%, the growth [5] was 84.4% and the growth [6] was 90.8%. For the same molecule, the growth [7] was 100%, the growth [8] was 94% and the growth [9] was 84.3%. The growth [10] was 89%, the growth [11] was 69.1% and the growth [12] was 87.6%. It also gave a growth [13] of 90.4%, a growth [14] of 100% and a growth [15] of 28%. It also gave a growth [16] of 77%, a growth [17] of 87.3% and a growth [18] of 83.9%.

C=C1C(=O)O[C@H]2[C@H]1CC/C(Cn1cc(-c3ccccc3C(F)(F)F)nn1)=C\CC[C@@]1(C)O[C@@H]21 was tested, and the growth [1] was 2.59% (active), the growth [2] was -29.4% (active) and the growth [3] was -27.1% (active). The growth [4] was -18.6% (active), the growth [5] was -19% (active) and the growth [6] was 79.1%. The growth [7] was -21.4% (active), the growth [8] was -93.8% (active) and the growth [9] was 39.1%. For the same molecule, the growth [10] was 19.6%, the growth [11] was -82.4% (active) and the growth [12] was -60.4% (active). The growth [13] was 4.12% (active), the growth [14] was -62.9% (active) and the growth [15] was -70.5% (active). The growth [16] was -99.1% (active), the growth [17] was -45.9% (active) and the growth [18] was 36.5%.

For COC(=O)CC/C(C)=N\Nc1ccc([N+](=O)[O-])cc1, the growth [1] was 34.6%, the growth [2] was 51.8% and the growth [3] was 59.1%. The growth [4] was 79.4%, the growth [5] was 76.3% and the growth [6] was 62.5%. It also gave a growth [7] of 74.2%, a growth [8] of 88.3% and a growth [9] of 81.7%. The growth [10] was 78%, the growth [11] was 42% and the growth [12] was 89.1%. For the same molecule, the growth [13] was 31.7%, the growth [14] was 54.4% and the growth [15] was 77.1%. The growth [16] was 54.1%, the growth [17] was 66.1% and the growth [18] was 24.3%.

Nc1nn2cc(-c3ccc(Cl)s3)nc2c2ccccc12 showed a growth [1] of 49.7%, a growth [2] of 92% and a growth [3] of 105%. The growth [4] was 79.1%, the growth [5] was 87.5% and the growth [6] was 103%. It also gave a growth [7] of 44.7%, a growth [8] of 77.8% and a growth [9] of 96.7%. It also gave a growth [10] of 86.7%, a growth [11] of 55.8% and a growth [12] of 105%. It also gave a growth [13] of 93.4%, a growth [14] of 98.6% and a growth [15] of 44.3%. The growth [16] was 77.6%, the growth [17] was 92.4% and the growth [18] was 79.2%.

In the case of O=C(NNC(=S)Nc1ccccc1)c1ccccn1, the growth [1] is reported as 9.67% (active), the growth [2] is reported as 37.6% and the growth [3] is reported as 23.2%. For the same molecule, the growth [4] was 51.3%, the growth [5] was 20.1% and the growth [6] was 33.5%. The growth [7] was 21.2%, the growth [8] was 33.6% and the growth [9] was 65.8%. For the same molecule, the growth [10] was 24.7%, the growth [11] was 53.2% and the growth [12] was 55.1%. It also gave a growth [13] of 48.4%, a growth [14] of 42.1% and a growth [15] of 27.2%. It also gave a growth [16] of 26.7%, a growth [17] of 40.6% and a growth [18] of 32.1%.

In the case of CCSc1nnc(NC(=O)Cc2ccc(Cl)cc2)s1, the growth [1] is reported as 103%, the growth [2] is reported as 116% and the growth [3] is reported as 113%. For the same molecule, the growth [4] was 97.1%, the growth [5] was 107% and the growth [6] was 106%. The growth [7] was -24.9% (active), the growth [8] was 106% and the growth [9] was 110%. For the same molecule, the growth [10] was 104%, the growth [11] was 96.2% and the growth [12] was 109%. The growth [13] was 98.9%, the growth [14] was 109% and the growth [15] was 101%. The growth [16] was 105%, the growth [17] was 84.9% and the growth [18] was 96.9%.
